Activity calls are given as the source filed them. Unless noted, how the calls were made is not given here.

The test system of assay [1] is Wnt5a (protein binding on small-molecule microarray). The assay can be described thus: Wnt5a binders on small-molecule microarray, primary screen, biophysical, 635/667 nm fluorescence (AID 1142).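 Further: fluorescence read at 667 nm with signal to noise per printed feature.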 The following applies: 635 nm fluorescence, higher = more signal.
Assay [2] is described as follows: cell viability in Huh7 cells, primary screen, cytotoxicity control for HCV replication inhibitor project, CellTiter-Glo luminescence, basal, 48 h (AID 1143).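 Further: Huh7 hepatoma cells carrying a hepatitis C replication reporter with no stimulus; test concentration not given here.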 Particulars: Huh7 HCV replicon, higher = more signal, called active from +8 up or from −8 down. (In ATP-based viability assays light output follows the ATP content of the culture.)
A short description of assay [3]: P. aeruginosa biofilm formation inhibitors, primary screen, PAO1 strain, BacTiter-Glo luminescence, LB-PBS (AID 1144). The following applies: 12 h, higher = more signal.
Assay [4] can be described thus: CREB reporter modulators without forskolin, primary screen, cell-based, PC12, CRE-LacZ reporter, unstimulated (AID 1145). The following applies: no forskolin, luminescence, 4.5 h, higher = more signal, called active from +8 up or from −8 down.
Assay [5] can be described thus: CREB reporter modulators under forskolin, primary screen, cell-based, PC12, CRE-LacZ reporter, forskolin-stimulated (AID 1146).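 Further: PC12 cells with 6xCRE LacZ reporter stimulated by forskolin 10 µM; beta-galactosidase reporter signal reflecting CREB driven transcription.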 The following applies: luminescence, 4.5 h, higher = more signal, called active from +8 up or from −8 down.
For assay [6], the target named is Streptavidin (Streptomyces avidinii) (UniProt P22629). Description: streptavidin binders on small-molecule microarray, primary screen, artefact control for SMM compound annotation, biophysical, 635/667 nm fluorescence (AID 1147).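 Further: signal reflects streptavidin binding to arrayed compounds as a control protein.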 Particulars: streptavidin binding, higher = more signal.
Assay [7] can be described thus: small-molecule binders of probe aInhba, primary screen, biochemical, small-molecule microarray, 635/667 nm fluorescence (AID 1148).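 Further: score merges 667nm spot fluorescence with signal-to-noise for antibody binding to printed compounds.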 Particulars: higher = more signal.
Assay [8] deals with Torsin-1A (Homo sapiens) (UniProt O14656). The assay can be described thus: torsin A binders from cell lysate, primary screen, small-molecule microarray, wild-type, 635/667 nm (AID 1149). The following applies: COS7 hTOR1A-WT lysate, 635 nm fluorescence, higher = more signal.
The target is the same in assay [9]. The assay can be described thus: small-molecule binders of mutant TOR1A in lysate, primary screen, cell lysate, small-molecule microarray, COS7 lysate, 635/667 nm fluorescence (AID 1150).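 Further: score pools 667 nm emission and signal to noise measuring lysate protein binding.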 Particulars: COS7 hTOR1A mutant lysate, 635 nm fluorescence, higher = more signal.
The test system of assay [10] is Sonic hedgehog protein (Shh). The assay can be described thus: small-molecule binders of Shh protein, primary screen, biochemical, small-molecule microarray, 635/667 nm fluorescence (AID 1151).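 Further: Shh protein binding to compounds spotted on small-molecule microarray slides; score combines spot fluorescence intensity with signal-to-noise across triplicate slides.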 Particulars: small-molecule microarray binding, 635 nm fluorescence; higher = more signal.
A short description of assay [11]: E. coli DRC41 culture turbidity changes, primary screen, E. coli filamentation inducer project, strain DRC41, OD650, 48 h (AID 1152).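 Further: E. coli MC1000 strain DRC41 lacking acrAB efflux pump and sulA.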 The following applies: E. coli DRC41 (acrAB sulA), higher = more signal, called active from +8 up or from −8 down.
A short description of assay [12]: small-molecule binders of probe aLefty1, primary screen, biochemical, small-molecule microarray, 635/667 nm fluorescence (AID 1153).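 Further: score merges spot fluorescence with signal-to-noise ratio from the scanned slide images.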 The following applies: higher = more signal.
Assay [13] is described as follows: PSAC antagonists in infected red cells, primary screen, cell-based, P. falciparum Indochina, OD700, 1 h (AID 1154). Particulars: P. falciparum Indochina infected RBC osmotic lysis, higher = more signal, called active from +8 up or from −8 down.
Assay [14] in a line: PSAC antagonists in infected red cells, primary screen, cell-based, P. falciparum Indochina, OD700, 2 h (AID 1155).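 Further: lysis reports solute entry through the parasite surface anion channel PSAC; channel blockers reduce lysis of infected cells.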 Particulars: P. falciparum Indochina infected erythrocytes, osmotic lysis OD700; higher = more signal, called active from +8 up or from −8 down.
Assay [15] in a line: osmotic lysis modulators in infected erythrocytes, primary screen, PSAC antagonist project, cell-based, P. falciparum Indochina, OD700, 3 h (AID 1156). The following applies: higher = more signal, called active from +8 up or from −8 down.
The nature of assay [16]: PSAC antagonists in infected red cells, primary screen, cell-based, P. falciparum Indochina, OD700, 18 h (AID 1157). Particulars: P. falciparum Indochina infected erythrocytes, osmotic lysis OD700, 18 h; higher = more signal, called active from +8 up or from −8 down.
Assay [17] is described as follows: modulators of S6 phosphorylation in cells, primary screen, cell-based, A549, cytoblot, luminescence, serum-stimulated (AID 1158).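 Further: serum-stimulated A549 lung adenocarcinoma cells; signal is phosphorylated S6 detected by cytoblot immunostaining with HRP secondary.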 Particulars: A549 phospho-S6 cytoblot, 5 h, higher = more signal.
Assay [18] addresses NADPH oxidase 2 (Homo sapiens) (UniProt P04839). Description: NOX2-dependent H2O2 signal modulators, primary screen, NOX inhibitor project, cell-based, HEK293-NOX2, PMA-stimulated, Amplex Red fluorescence (AID 1159). Further: test concentration not given here. The following applies: 45 min, higher = more signal, called active from +8 up or from −8 down.
Assay [19] concerns the target NADPH oxidase 4 (Homo sapiens) (UniProt Q9NPH5). The assay can be described thus: NOX4-dependent H2O2 signal modulators, primary screen, NOX inhibitor project, cell-based, HEK293-NOX4, tetracycline-induced, Amplex Red fluorescence (AID 1160). The following applies: 45 min, higher = more signal, called active from +8 up or from −8 down.
The target in assay [20] is NADPH oxidase 5 (Homo sapiens) (UniProt Q96PH1). Description: NOX5-dependent H2O2 signal modulators, primary screen, NOX inhibitor project, cell-based, HEK293-NOX5, Amplex Red fluorescence (AID 1161). The following applies: HEK293-NOX5, ionomycin, 45 min, higher = more signal.
Sequence of NADPH oxidase 5 (Homo sapiens) (Q96PH1 whole entry, looked up): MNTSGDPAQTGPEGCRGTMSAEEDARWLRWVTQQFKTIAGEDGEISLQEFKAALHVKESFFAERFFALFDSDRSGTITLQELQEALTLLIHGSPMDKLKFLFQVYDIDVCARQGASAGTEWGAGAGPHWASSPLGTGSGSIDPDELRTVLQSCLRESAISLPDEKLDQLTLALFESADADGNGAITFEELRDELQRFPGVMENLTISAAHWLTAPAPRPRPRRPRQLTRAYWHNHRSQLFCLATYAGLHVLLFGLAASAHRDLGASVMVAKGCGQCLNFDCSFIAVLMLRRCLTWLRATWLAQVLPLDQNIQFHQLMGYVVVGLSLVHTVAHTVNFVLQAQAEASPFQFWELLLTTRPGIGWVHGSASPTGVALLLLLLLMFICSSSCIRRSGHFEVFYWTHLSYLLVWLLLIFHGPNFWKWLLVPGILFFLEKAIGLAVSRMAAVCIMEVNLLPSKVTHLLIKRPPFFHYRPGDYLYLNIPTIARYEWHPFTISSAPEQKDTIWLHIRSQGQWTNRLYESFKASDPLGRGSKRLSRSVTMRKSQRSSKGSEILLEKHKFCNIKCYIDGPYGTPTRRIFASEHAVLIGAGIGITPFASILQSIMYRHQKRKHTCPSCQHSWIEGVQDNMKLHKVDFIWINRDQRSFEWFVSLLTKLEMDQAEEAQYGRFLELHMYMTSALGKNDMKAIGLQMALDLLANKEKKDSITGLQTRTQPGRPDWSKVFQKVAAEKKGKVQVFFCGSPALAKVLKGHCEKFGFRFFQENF

Sequence of Streptavidin (Streptomyces avidinii) (P22629 whole entry, looked up): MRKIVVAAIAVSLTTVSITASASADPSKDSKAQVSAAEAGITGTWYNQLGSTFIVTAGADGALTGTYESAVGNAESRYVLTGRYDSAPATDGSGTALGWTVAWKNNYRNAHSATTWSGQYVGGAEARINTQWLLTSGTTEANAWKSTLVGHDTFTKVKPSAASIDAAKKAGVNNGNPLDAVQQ
Sequence of Torsin-1A (Homo sapiens) (O14656 whole entry, looked up): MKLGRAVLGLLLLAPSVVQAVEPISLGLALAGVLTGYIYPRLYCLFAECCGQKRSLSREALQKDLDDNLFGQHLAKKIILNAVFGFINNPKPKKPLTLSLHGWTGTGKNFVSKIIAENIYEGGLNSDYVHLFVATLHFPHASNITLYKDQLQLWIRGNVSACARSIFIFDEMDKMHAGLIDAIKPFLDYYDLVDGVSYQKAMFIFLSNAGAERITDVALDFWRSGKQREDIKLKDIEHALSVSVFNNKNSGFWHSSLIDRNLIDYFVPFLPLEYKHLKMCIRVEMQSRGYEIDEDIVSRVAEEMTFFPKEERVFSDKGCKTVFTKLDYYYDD
Sequence of NADPH oxidase 4 (Homo sapiens) (Q9NPH5 whole entry, looked up): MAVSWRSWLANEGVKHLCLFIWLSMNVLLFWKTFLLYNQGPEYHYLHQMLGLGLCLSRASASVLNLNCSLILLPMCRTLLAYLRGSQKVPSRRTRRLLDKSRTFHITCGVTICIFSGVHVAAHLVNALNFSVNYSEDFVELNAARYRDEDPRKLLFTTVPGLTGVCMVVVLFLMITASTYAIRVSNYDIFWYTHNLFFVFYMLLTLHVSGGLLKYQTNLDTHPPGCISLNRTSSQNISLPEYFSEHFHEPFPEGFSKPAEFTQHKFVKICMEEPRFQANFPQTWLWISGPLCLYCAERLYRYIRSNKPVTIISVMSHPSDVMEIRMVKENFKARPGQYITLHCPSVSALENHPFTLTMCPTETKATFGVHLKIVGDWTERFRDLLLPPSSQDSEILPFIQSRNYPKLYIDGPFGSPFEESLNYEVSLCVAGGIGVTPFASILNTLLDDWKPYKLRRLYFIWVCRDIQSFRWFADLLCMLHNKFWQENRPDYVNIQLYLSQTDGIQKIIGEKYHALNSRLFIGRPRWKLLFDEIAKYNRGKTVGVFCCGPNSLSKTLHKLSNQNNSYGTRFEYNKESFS
Sequence of NADPH oxidase 2 (Homo sapiens) (P04839 whole entry, looked up): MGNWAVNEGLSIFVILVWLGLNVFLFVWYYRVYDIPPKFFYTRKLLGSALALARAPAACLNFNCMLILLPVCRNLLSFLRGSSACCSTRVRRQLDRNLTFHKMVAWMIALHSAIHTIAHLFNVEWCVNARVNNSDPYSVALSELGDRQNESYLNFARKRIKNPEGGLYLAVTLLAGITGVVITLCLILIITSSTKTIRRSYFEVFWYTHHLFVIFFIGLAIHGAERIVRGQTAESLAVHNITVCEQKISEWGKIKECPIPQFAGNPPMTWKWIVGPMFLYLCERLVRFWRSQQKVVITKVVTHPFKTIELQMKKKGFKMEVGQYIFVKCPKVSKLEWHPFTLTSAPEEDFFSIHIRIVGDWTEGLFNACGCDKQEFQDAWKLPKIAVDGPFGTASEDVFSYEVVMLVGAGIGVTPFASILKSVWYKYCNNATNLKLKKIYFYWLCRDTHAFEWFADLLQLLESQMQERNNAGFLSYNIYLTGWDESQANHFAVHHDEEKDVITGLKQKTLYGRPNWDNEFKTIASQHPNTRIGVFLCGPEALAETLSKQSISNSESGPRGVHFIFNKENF

For `OB1C=CCC(CCc2ccccc2)O1` (stereo not given), the composite z-score in [1] was -0.248; in [6] it was -0.492; in [7], -0.385; with Torsin-1A (Homo sapiens) [8], -0.459; with Torsin-1A (Homo sapiens) [9], -0.643; in assay [10] it was 0.192. For the same molecule, the composite z-score in assay [12] is -0.0651. The z-score in [2] was -2.16 (inactive); in assay [3], -1.35 (inactive); in [4] it was 0.672 (inactive); in [5], -1.28 (inactive); in assay [11] it was 3.28 (inactive); in assay [13], -0.263 (inactive). Further, the z-score was -0.649 (inactive) in assay [14]; -1.32 (inactive) in [15]; -2.19 (inactive) in [16]; 0.946 in assay [17]; -1.05 (inactive) in [18]; 0.69 (inactive) in [19]. In assay [20], this molecule displayed a z-score of 1.22.

Take `COCCOC(=O)N1C(=O)[C@@]2(c3cc(C#CC4=CCCCC4)ccc31)[C@H](C(N)=O)[C@H]1C(=O)O[C@H](c3ccccc3)[C@H](c3ccccc3)N1[C@@H]2c1ccc(O)cc1`: the composite z-score in [1] was 0.838; in assay [6], 1.14; in assay [7], -0.0736; with Torsin-1A (Homo sapiens) [8], 1.03; with Torsin-1A (Homo sapiens) [9] it was 0.931; in assay [10], 1.08. The molecule also had a composite z-score in assay [12] of 0.148. Further, the z-score in assay [2] is -4.06 (inactive); in assay [3] it was -1.29 (inactive); in [4] it was -0.931 (inactive); in assay [5] it was -0.438 (inactive); in [11] it was 1.04 (inactive); in assay [13], 1.19 (inactive). Further, the z-score in [14] is -0.933 (inactive); in assay [15], 0.161 (inactive); in assay [16], -1.13 (inactive); in assay [17], 2.41; in assay [18] it was 1.11 (inactive); in assay [19] it was 0.563 (inactive). This molecule also displayed a z-score in [20] of 2.76.

Turning to `C=C(/C(=C/C[C@H](OC(=O)c1ccncc1)c1ccc(OCCO)cc1)c1cc(C(=O)OC)ccc1OC)C(C)C`, the composite z-score was -0.0134 in assay [1]; 1.23 in assay [6]; -0.016 in assay [7]; -0.511 in the assay with Torsin-1A (Homo sapiens) [8]; 0.284 in the assay with Torsin-1A (Homo sapiens) [9]; 0.711 in assay [10]. The same molecule returned a composite z-score in assay [12] of 0.0455. Besides, the z-score is -3.91 (inactive) in [2]; -0.518 (inactive) in [3]; 3.9 (inactive) in assay [4]; -0.359 (inactive) in assay [5]; 0.936 (inactive) in assay [11]; 14.5 (active) in [13]. The z-score in assay [14] was 1.19 (inactive); in assay [15] it was 1.29 (inactive); in [16], -1.07 (inactive); in assay [17], 0.622; in assay [18], -1.78 (inactive); in assay [19], -0.754 (inactive). Moreover, the z-score in assay [20] was -2.43.

On to `[N-]=[N+]=Nc1ccccc1C[C@@]1(C(=O)N2CCCCC2)N=C(c2ccc(OCCCO)cc2)O[C@@H]1c1ccccc1`, for which the composite z-score in [1] amounted to 0.46; in assay [6] it was 1.23; in [7] it was 0.298; with Torsin-1A (Homo sapiens) [8] it was 0.417; in the assay with Torsin-1A (Homo sapiens) [9] it was 0.36; in [10], 0.131. Besides, the composite z-score in assay [12] came to 0.0227. The z-score was -5.13 (inactive) in assay [2]; -0.682 (inactive) in [3]; 2.11 (inactive) in assay [4]; -0.0605 (inactive) in assay [5]; 2.42 (inactive) in assay [11]; 26.6 (active) in assay [13]. For the same molecule, the z-score in assay [14] was 18.4 (active); in assay [15] it was 2.78 (inactive); in [16], 2.31 (inactive); in assay [17] it was 0.159; in [18], -0.0547 (inactive); in [19] it was 0.951 (inactive). Besides, in [20], the z-score is -1.31.

The values above are taken from PubChem BioAssay.
